Reference: PubChem BioAssay AID1159580 (chemical genetic matrix, 2015)
Hit rate of the full screen: of about 5,500 compounds, about 2,000 (36%) were called active. About 18% were inconclusive and are not listed. No stated cut-off is given here; in the data, active means normalized growth mostly below about 0.91 (no sharp cut-off); inconclusive means no clear call, values can overlap the other calls; inactive means mostly above about 0.92. The list shows a part of the results.

Experiment: chemical genetic growth profiling, strain panel (AID 1159580);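 further: tested at 20 µM; growth read once vehicle control cultures reached saturation at 30 °C; 1 = growth at the plate median or of vehicle wells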
Conditions: growth OD

Measured: normalized growth

CN=C(N)NCCCC(N)C(=O)O (stereo unspecified)
inactive: S. cerevisiae deletion strains, locus YAL013W, strain DEP1, stronger effect = lower value 1.02 | S. cerevisiae deletion strains, locus YBR021W, strain FUR4, stronger effect = lower value 1.03 | S. cerevisiae deletion strains, locus YBR229C, strain ROT2, stronger effect = lower value 1.01 | S. cerevisiae deletion strains, locus YCL029C, strain bik1, stronger effect = lower value 0.996 | S. cerevisiae deletion strains, locus YDL035C, strain GPR1, stronger effect = lower value 1.04 | S. cerevisiae deletion strains, locus YDL074C, strain BRE1, stronger effect = lower value 1.05 | S. cerevisiae deletion strains, locus YDL101C, strain DUN1, stronger effect = lower value 1.03 | S. cerevisiae deletion strains, locus YDL134C, strain PPH21, stronger effect = lower value 1.01 | S. cerevisiae deletion strains, locus YDL185W, strain tfp1, stronger effect = lower value 1.02 | S. cerevisiae deletion strains, locus YDL192W, strain arf1, stronger effect = lower value 1.01 | S. cerevisiae deletion strains, locus YDR101C, strain arx1, stronger effect = lower value 1.01 | S. cerevisiae deletion strains, locus YDR150W, strain NUM1, stronger effect = lower value 1.02 | S. cerevisiae deletion strains, locus YDR162C, strain NBP2, stronger effect = lower value 1.03 | S. cerevisiae deletion strains, locus YDR318W, strain mcm21, stronger effect = lower value 1.04 | S. cerevisiae deletion strains, locus YDR388W, stronger effect = lower value 0.993 | S. cerevisiae deletion strains, locus YDR502C, strain sam2, stronger effect = lower value 1.01 | S. cerevisiae deletion strains, locus YEL061C, strain CIN8, stronger effect = lower value 1.01 | S. cerevisiae deletion strains, locus YER110C, stronger effect = lower value 0.997 | S. cerevisiae deletion strains, locus YER155C, strain BEM2, stronger effect = lower value 1.01 | S. cerevisiae deletion strains, locus YER167W, strain BCK2, stronger effect = lower value 1.05 | S. cerevisiae deletion strains, locus YGL078C, strain dbp3, stronger effect = lower value 1.01 | S. cerevisiae deletion strains, locus YGL086W, strain mad1, stronger effect = lower value 1.03 | S. cerevisiae deletion strains, locus YGL248W, strain PDE1, stronger effect = lower value 1.01 | S. cerevisiae deletion strains, locus YGR078C, strain PAC10, stronger effect = lower value 1.04 | S. cerevisiae deletion strains, locus YGR135W, strain pre9, stronger effect = lower value 1.02 | S. cerevisiae deletion strains, locus YGR229C, strain SMI1, stronger effect = lower value 1.05 | S. cerevisiae deletion strains, locus YGR252W, strain gcn5, stronger effect = lower value 1.17 | S. cerevisiae deletion strains, locus YHR030C, strain SLT2, stronger effect = lower value 1.01 | S. cerevisiae deletion strains, locus YHR079C, strain IRE1 (second series), stronger effect = lower value 0.995 | S. cerevisiae deletion strains, locus YHR094C, strain hxt1, stronger effect = lower value 0.986 | S. cerevisiae deletion strains, locus YHR129C, strain ARP1, stronger effect = lower value 1.01 | S. cerevisiae deletion strains, locus YHR200W, strain rpn10, stronger effect = lower value 1.02 | S. cerevisiae deletion strains, locus YIL066C, strain RNR3, stronger effect = lower value 1.03 | S. cerevisiae deletion strains, locus YIL073C, strain SPO22, stronger effect = lower value 1.09 | S. cerevisiae deletion strains, locus YIL125W, strain kgd1, stronger effect = lower value 1.01 | S. cerevisiae deletion strains, locus YIR030C, strain dcg1, stronger effect = lower value 0.997 | S. cerevisiae deletion strains, locus YJL095W, strain BCK1, stronger effect = lower value 1.02 | S. cerevisiae deletion strains, locus YJL134W, strain LCB3, stronger effect = lower value 1.02 | S. cerevisiae deletion strains, locus YJL168C, strain set2, stronger effect = lower value 0.987 | S. cerevisiae deletion strains, locus YJL187C, strain SWE1 (second series), stronger effect = lower value 1.02 | S. cerevisiae deletion strains, locus YJR043C, strain POL32, stronger effect = lower value 1.06 | S. cerevisiae deletion strains, locus YJR075W, strain HOC1, stronger effect = lower value 1.07 | S. cerevisiae deletion strains, locus YKL009W, strain mrt4, stronger effect = lower value 1.03 | S. cerevisiae deletion strains, locus YKL068W, stronger effect = lower value 1.01 | S. cerevisiae deletion strains, locus YKL085W, strain MDH1 (second series), stronger effect = lower value 1.03 | S. cerevisiae deletion strains, locus YKL085W, strain MDH1, stronger effect = lower value 1.03 | S. cerevisiae deletion strains, locus YKL190W, strain CNB1, stronger effect = lower value 1.02 | S. cerevisiae deletion strains, locus YKR001C, strain vps1, stronger effect = lower value 1.02 | S. cerevisiae deletion strains, locus YLR039C, strain RIC1, stronger effect = lower value 1.07 | S. cerevisiae deletion strains, locus YLR058C, strain SHM2, stronger effect = lower value 1.02 | S. cerevisiae deletion strains, locus YLR102C, strain apc9, stronger effect = lower value 0.986 | S. cerevisiae deletion strains, locus YLR262C, strain YPT6, stronger effect = lower value 1.1 | S. cerevisiae deletion strains, locus YLR268W, strain sec22, stronger effect = lower value 1.01 | S. cerevisiae deletion strains, locus YLR330W, strain CHS5, stronger effect = lower value 1.01 | S. cerevisiae deletion strains, locus YLR342W, strain FKS1 (second series), stronger effect = lower value 1.09 | S. cerevisiae deletion strains, locus YLR371W, strain rom2, stronger effect = lower value 0.975 | S. cerevisiae deletion strains, locus YLR418C, strain cdc73, stronger effect = lower value 1.01 | S. cerevisiae deletion strains, locus YML016C, strain PPZ1, stronger effect = lower value 1.02 | S. cerevisiae deletion strains, locus YML032C, strain rad52, stronger effect = lower value 1.05 | S. cerevisiae deletion strains, locus YML124C, strain tub3, stronger effect = lower value 1.01 | S. cerevisiae deletion strains, locus YMR078C, strain ctf18, stronger effect = lower value 1 | S. cerevisiae deletion strains, locus YMR223W, strain ubp8, stronger effect = lower value 1.04 | S. cerevisiae deletion strains, locus YMR263W, strain SAP30, stronger effect = lower value 1.04 | S. cerevisiae deletion strains, locus YMR307W, strain GAS1, stronger effect = lower value 1.14 | S. cerevisiae deletion strains, locus YNL067W, strain RPL9B, stronger effect = lower value 1.02 | S. cerevisiae deletion strains, locus YNL128W, strain TEP1, stronger effect = lower value 1.03 | S. cerevisiae deletion strains, locus YNL153C, strain GIM3, stronger effect = lower value 1.03 | S. cerevisiae deletion strains, locus YNL233W, strain BNI4, stronger effect = lower value 1.03 | S. cerevisiae deletion strains, locus YNL250W, strain rad50, stronger effect = lower value 1.02 | S. cerevisiae deletion strains, locus YNL271C, strain bni1, stronger effect = lower value 1.01 | S. cerevisiae deletion strains, locus YNL298W, strain CLA4, stronger effect = lower value 1.04 | S. cerevisiae deletion strains, locus YNL307C, strain MCK1, stronger effect = lower value 1.02 | S. cerevisiae deletion strains, locus YNL322C, strain KRE1, stronger effect = lower value 1.02 | S. cerevisiae deletion strains, locus YNR052C, strain pop2, stronger effect = lower value 1 | S. cerevisiae deletion strains, locus YOL006C, strain TOP1, stronger effect = lower value 1.05 | S. cerevisiae deletion strains, locus YOL012C, strain htz1 1.01 | S. cerevisiae deletion strains, locus YOL147C, strain pex11, stronger effect = lower value 0.995 | S. cerevisiae deletion strains, locus YOR061W, strain CKA2, stronger effect = lower value 1.02 | S. cerevisiae deletion strains, locus YOR069W, strain VPS5, stronger effect = lower value 1.01 | S. cerevisiae deletion strains, locus YOR136W, strain idh2, stronger effect = lower value 1.02 | S. cerevisiae deletion strains, locus YOR144C, strain elg1, stronger effect = lower value 1.01 | S. cerevisiae deletion strains, locus YOR184W, strain ser1, stronger effect = lower value 1.07 | S. cerevisiae deletion strains, locus YOR316C, strain cot1, stronger effect = lower value 0.99 | S. cerevisiae deletion strains, locus YPL055C, strain LGE1, stronger effect = lower value 1.1 | S. cerevisiae deletion strains, locus YPL241C, strain CIN2, stronger effect = lower value 1.02 | S. cerevisiae deletion strains, locus YPR119W, strain clb2, stronger effect = lower value 0.984 | S. cerevisiae deletion strains, locus YPR141C, strain kar3, stronger effect = lower value 1.02 | S. cerevisiae deletion strains, locus YPR163C, strain tif3, stronger effect = lower value 1 | S. cerevisiae deletion strains, locus YPR167C, strain met16, stronger effect = lower value 1.01 | S. cerevisiae deletion strains, strain wtn01, stronger effect = lower value 0.994 | S. cerevisiae strains, strain wild type, stronger effect = lower value 1.03
